# Assay results as given in PubChem BioAssay (EPA / NIEHS).
# Activity calls are given as the source filed them. How the source made its calls: active means hit-call score of the fitted dose curve at least 0.9, where 1 is the maximum; inactive means score below 0.9.
# How the values were obtained:
# [1] = read-out: Urokinase-type plasminogen activator receptor (uPAR), PLAUR (gene 5329); experiment: BSK_CASM3C_uPAR: BioMAP Diversity Plus: CASM3C Assay for Urokinase-type plasminogen activator receptor (uPAR) Biomarker Activity (AID 2283054); conditions: primary human coronary artery smooth muscle cells; actives raise or lower the signal;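 further: cell-surface uPAR protein level quantified by ELISA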
# [2] = read-out: Vascular cell adhesion molecule 1 (VCAM1), VCAM1 (gene 7412); experiment: BSK_CASM3C_VCAM1: BioMAP Diversity Plus: CASM3C Assay for Vascular cell adhesion molecule 1 (VCAM1) Biomarker Activity (AID 2283055); conditions: primary human coronary artery smooth muscle cells; actives raise or lower the signal;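 further: VCAM-1 protein level quantified by ELISA on the cells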
# [3] = read-out: Collagen III, COL3A1 (gene 1281); experiment: BSK_hDFCGF_CollagenIII: BioMAP Diversity Plus: hDFCGF Assay for Collagen III Biomarker Activity (AID 2283056); conditions: primary human foreskin fibroblasts; actives raise or lower the signal
# In short: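 Human foreskin primary fibroblasts were exposed to test chemicals for 24 h, after which collagen III was quantified by ELISA. Activity was fitted bidirectionally against DMSO as negative control and baseline.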
# [4] = read-out: Epidermal growth factor receptor (EGFR), EGFR (gene 1956); experiment: BSK_hDFCGF_EGFR: BioMAP Diversity Plus: hDFCGF Assay for Epidermal growth factor receptor (EGFR) Biomarker Activity (AID 2283057); conditions: primary human foreskin fibroblasts; actives raise or lower the signal
# In short: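 Measured by ELISA: EGFR levels on primary human foreskin fibroblasts 24 h after chemical treatment, analysed relative to DMSO with bidirectional fitting.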
# [5] = read-out: Interleukin-8 (IL8), CXCL8 (gene 3576); experiment: BSK_hDFCGF_IL8: BioMAP Diversity Plus: hDFCGF Assay for Interleukin-8 (IL8) Biomarker Activity (AID 2283058); conditions: primary human foreskin fibroblasts; actives raise or lower the signal
# In short: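 hDFCGF human dermal fibroblasts; 24 h chemical exposure; IL-8 by ELISA; bidirectional curve fit vs DMSO baseline; gain or loss of signal scored.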
# [6] = BSK_hDFCGF_Proliferation: Cell Proliferation Assessment in the BioMAP Diversity Plus: hDFCGF Assay (AID 2283059); conditions: primary human foreskin fibroblasts;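 further: curves fitted for both rise and fall of signal versus DMSO baseline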
# In short: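 This proliferation readout used SRB total-protein staining of human foreskin fibroblasts […], normalized to DMSO with bidirectional curve fitting.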
# [7] = BSK_hDFCGF_SRB: Viability Assessment in the BioMAP Diversity Plus: hDFCGF Assay (AID 2283061); conditions: primary human foreskin fibroblasts;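 further: cells exposed to compound for 24 h before the read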
# In short: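 Human foreskin primary fibroblasts were treated with compound and assessed 24 h after dosing. Total protein was measured by sulforhodamine B staining (0.1% SRB after 10% TCA fixation, 560 nm read) as a cytotoxicity marker, with bidirectional fitting against DMSO baseline.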
# [8] = read-out: Monokine induced gamma interferon (MIG), CXCL9 (gene 4283); experiment: BSK_hDFCGF_MIG: BioMAP Diversity Plus: hDFCGF Assay for Monokine induced gamma interferon (MIG) Biomarker Activity (AID 2283063); conditions: primary human foreskin fibroblasts; actives raise or lower the signal
# In short: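 ELISA read-out of MIG from primary human dermal fibroblasts 24 h post-dosing. Gain or loss of signal fitted bidirectionally, DMSO as baseline.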
# [9] = read-out: TIMP metallopeptidase inhibitor 1 (TIMP1), TIMP1 (gene 7076); experiment: BSK_hDFCGF_TIMP1: BioMAP Diversity Plus: hDFCGF Assay for TIMP metallopeptidase inhibitor 1 (TIMP1) Biomarker Activity (AID 2283062); conditions: primary human foreskin fibroblasts; actives raise or lower the signal
# In short: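 Primary human foreskin fibroblasts in the hDFCGF system were dosed with compound for 24 h, then TIMP-1 was measured by ELISA. Activity was fitted bidirectionally relative to DMSO control; parallel SRB staining assessed cytotoxicity.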
# [10] = read-out: Macrophage colony-stimulating factor (MCSF), CSF1 (gene 1435); experiment: BSK_hDFCGF_MCSF: BioMAP Diversity Plus: hDFCGF Assay for Macrophage colony-stimulating factor (MCSF) Biomarker Activity (AID 2283060); conditions: primary human foreskin fibroblasts; actives raise or lower the signal
# In short: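 Human foreskin primary fibroblasts were treated with test chemical for 24 h, and M-CSF was then measured by ELISA. Data were fitted bidirectionally against DMSO as the negative control and activity baseline.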
structure (smiles),measurement,setting,value
COc1cccc([C@H](O)C2CCN(CCc3ccc(F)cc3)CC2)c1OC,outcome,[1],inactive
same,outcome,[2],inactive
same,outcome,[3],inactive
same,outcome,[4],inactive
same,outcome,[5],inactive
same,outcome,[6],inactive
same,outcome,[7],inactive
same,outcome,[8],inactive
O=C(O)Cc1cc(I)c(Oc2ccc(O)c(I)c2)c(I)c1,outcome,[1],inactive
same,outcome,[2],inactive
same,AC50,[3],8.91 µM (active)
same,outcome,[4],inactive
same,outcome,[5],inactive
same,AC50,[6],13.7 µM (active)
same,AC50,[7],20.2 µM (active)
same,outcome,[9],inactive
same,outcome,[8],inactive
CO[C@H]1/C=C/O[C@@]2(C)Oc3c(C)c(O)c4c(O)c(c(/C=N/N5CCN(C)CC5)c(O)c4c3C2=O)NC(=O)/C(C)=C\C=C\[C@H](C)[C@H](O)[C@@H](C)[C@@H](O)[C@@H](C)[C@H](OC(C)=O)[C@@H]1C,outcome,[1],inactive
same,outcome,[2],inactive
same,outcome,[3],inactive
same,outcome,[4],inactive
same,outcome,[5],inactive
same,AC50,[6],19.4 µM (active)
same,outcome,[10],inactive
same,outcome,[7],inactive
same,outcome,[8],inactive
CC(C)(C)c1csc(-c2cc3cc(OCc4ccccc4CC(=O)O)ccc3o2)n1,outcome,[1],inactive
same,AC50,[2],15.4 µM (active)
same,AC50,[3],3.19 µM (active)
same,outcome,[4],inactive
same,AC50,[5],18.4 µM (active)
same,AC50,[6],9.8 µM (active)
same,AC50,[10],13 µM (active)
same,AC50,[7],17.2 µM (active)
same,AC50,[9],15.5 µM (active)
same,AC50,[8],15.2 µM (active)
Cc1cc2c(cc1C(F)(F)F)N(C(=O)Nc1ccc(Oc3cccnc3C)nc1)CC2,AC50,[1],25 µM (active)
same,AC50,[2],31.1 µM (active)
same,outcome,[3],inactive
same,outcome,[5],inactive
same,AC50,[6],1.94 µM (active)
same,outcome,[10],inactive
same,AC50,[7],27.6 µM (active)
same,outcome,[9],inactive
same,outcome,[8],inactive
CCN(CC)C(=O)c1cc(S(=O)(=O)Cc2ccccc2)c(N2CCC(c3ccccc3)CC2)cc1N(CC)CCN(C)C,AC50,[1],20.4 µM (active)
same,outcome,[2],inactive
same,AC50,[3],4.27 µM (active)
same,outcome,[4],inactive
same,outcome,[5],inactive
same,AC50,[6],5.9 µM (active)
same,AC50,[10],18.7 µM (active)
same,outcome,[7],inactive
same,outcome,[8],inactive
CC(C)(C)c1cc(/C=C2\SC(N)=NC2=O)cc(C(C)(C)C)c1O,AC50,[1],31.9 µM (active)
same,AC50,[2],31.1 µM (active)
same,AC50,[3],6.83 µM (active)
same,outcome,[4],inactive
same,AC50,[5],20 µM (active)
same,AC50,[6],7.49 µM (active)
same,AC50,[7],20 µM (active)
same,AC50,[8],14.2 µM (active)
CC(C)(c1cc(Br)c(O)c(Br)c1)c1cc(Br)c(O)c(Br)c1,AC50,[1],31.2 µM (active)
same,AC50,[2],29.3 µM (active)
same,AC50,[3],3.85 µM (active)
same,outcome,[4],inactive
same,AC50,[5],11.5 µM (active)
same,AC50,[6],3.94 µM (active)
same,AC50,[10],7.47 µM (active)
same,AC50,[7],5.8 µM (active)
same,AC50,[8],7.65 µM (active)
Cc1c2ccccc2c(C)c2c1ccc1ccccc12,outcome,[1],inactive
same,outcome,[2],inactive
same,AC50,[3],1.73 µM (active)
same,AC50,[4],5.45 µM (active)
same,outcome,[5],inactive
same,AC50,[6],7.26 µM (active)
same,outcome,[7],inactive
same,outcome,[8],inactive
CCCCCCCCOC(=O)c1cc(O)c(O)c(O)c1,AC50,[1],34.2 µM (active)
same,AC50,[2],28.2 µM (active)
same,AC50,[3],14 µM (active)
same,AC50,[5],33.2 µM (active)
same,AC50,[6],4.32 µM (active)
same,AC50,[10],27.8 µM (active)
same,AC50,[7],18.5 µM (active)
same,AC50,[9],37.8 µM (active)
same,AC50,[8],19.7 µM (active)
CN(C)C(=O)C1(N2CCCCC2)CCN(CC[C@@]2(c3ccc(Cl)c(Cl)c3)CN(C(=O)c3ccccc3)CCO2)CC1,AC50,[1],24.4 µM (active)
same,AC50,[2],30 µM (active)
same,AC50,[3],25.4 µM (active)
same,AC50,[4],9.57 µM (active)
same,AC50,[5],33.7 µM (active)
same,AC50,[6],5.15 µM (active)
same,AC50,[7],13.3 µM (active)
same,AC50,[9],24.8 µM (active)
same,AC50,[8],33.3 µM (active)
CN1C(=O)CC[C@H]1c1cccnc1,outcome,[1],inactive
same,outcome,[2],inactive
same,outcome,[3],inactive
same,outcome,[5],inactive
same,outcome,[6],inactive
same,outcome,[10],inactive
same,outcome,[7],inactive
same,outcome,[9],inactive
same,outcome,[8],inactive
CC(C)(O)c1ccc(CNC(=O)c2cccnc2Oc2ccc3nonc3c2)cc1,outcome,[1],inactive
same,outcome,[2],inactive
same,outcome,[3],inactive
same,outcome,[5],inactive
same,outcome,[6],inactive
same,outcome,[10],inactive
same,outcome,[7],inactive
same,outcome,[9],inactive
same,outcome,[8],inactive
CCN(Cc1cccnc1)C(=O)c1cccc(Cl)c1[C@]1(C)C(=O)N(Cc2ccc(OC)cc2OC)c2ccc(Cl)cc21,outcome,[1],inactive
same,AC50,[2],5.43 µM (active)
same,outcome,[3],inactive
same,AC50,[4],5.95 µM (active)
same,outcome,[5],inactive
same,AC50,[6],5.1 µM (active)
same,AC50,[10],5.49 µM (active)
same,outcome,[7],inactive
same,outcome,[9],inactive
same,outcome,[8],inactive
CC/C(=C(/CC)c1ccc(O)cc1)c1ccc(O)cc1,outcome,[1],inactive
same,AC50,[2],20 µM (active)
same,AC50,[3],11.4 µM (active)
same,outcome,[4],inactive
same,outcome,[5],inactive
same,AC50,[6],7.02 µM (active)
same,AC50,[7],25.7 µM (active)
same,AC50,[9],33.4 µM (active)
same,AC50,[8],28.1 µM (active)
CCCCOC(=O)c1ccc(O)cc1,outcome,[1],inactive
same,outcome,[2],inactive
same,outcome,[3],inactive
same,outcome,[4],inactive
same,outcome,[5],inactive
same,AC50,[6],20 µM (active)
same,outcome,[10],inactive
same,outcome,[7],inactive
same,outcome,[9],inactive
same,outcome,[8],inactive
OCCO,outcome,[1],inactive
same,outcome,[2],inactive
same,outcome,[3],inactive
same,outcome,[4],inactive
same,outcome,[5],inactive
same,AC50,[6],20.1 µM (active)
same,outcome,[10],inactive
same,outcome,[7],inactive
same,outcome,[9],inactive
same,outcome,[8],inactive
Cc1oc2c(NC(=O)c3c(Cl)cccc3Cl)cccc2c1C(C)(C)O,outcome,[1],inactive
same,outcome,[2],inactive
same,AC50,[3],20 µM (active)
same,AC50,[4],17.3 µM (active)
same,outcome,[5],inactive
same,AC50,[6],14.1 µM (active)
same,outcome,[7],inactive
same,outcome,[8],inactive
CCOC(=O)O[C@H](C)OC(=O)c1ccc2c(c1)cc(C(=O)NC1CCN(C(C)C)CC1)n2Cc1cc(-c2ccc(Cl)s2)on1,AC50,[1],6.27 µM (active)
same,AC50,[2],10.3 µM (active)
same,AC50,[3],4.13 µM (active)
same,AC50,[4],4.85 µM (active)
same,AC50,[5],6.12 µM (active)
same,AC50,[6],1.72 µM (active)
same,AC50,[7],4.96 µM (active)
same,AC50,[8],6.08 µM (active)
